From PubChem
NR0B1 inh: inhibits human nuclear receptor DAX1; HEK293 Gal4-DAX1 luciferase reporter, luminescence; inhibition, % at 6.75 µM; actives 0.99% (n = 340,000); P51843;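 active = inhibition above the mean over all tested compounds plus 3 SD, cut at about 4.2% in these data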;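 also: 0% = DAX1-transfected cells with DMSO and 100% = empty-vector control cells with DMSO; inhibition shows as a rise in luminescence from relieved DAX1 repression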
FXN GAA850 act: increases GAA850 frataxin promoter reporter activity. HEK293 lucGAA850 FXN promoter luciferase reporter, 24 h; percent of 10 µM SAHA response. activation, % at 6 µM. actives 0.56% (n = 360,000). AID 540364;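 active = activation above the average of all compounds screened plus 3 SD, cutoff fixed separately per campaign, cut at about 7.5% in these data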;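 also: 0% = DMSO wells and 100% = 10 µM SAHA wells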
HSF1 activator: increases HSF-1 driven luciferase reporter signal; actives 1.7% (n = 300,000); activation, % at 9 µM; NIH3T3-HGL HSF-1 luciferase reporter, MG132, 8 h; 100% = twice DMSO control signal;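 active = mean replicate activation of at least 50% with a set share of replicates each reaching 50%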;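 also: 0% = median of the neutral control wells and 100% = twice that signal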
HSP90 refold inh: inhibitors of HSP90 luciferase refolding in rabbit reticulocyte lysate | luciferase refolding luminescence, 3 h | inhibition, % at 5.6 µM | actives 0.91% (n = 290,000);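 active = inhibition above the screen-wide mean plus 3 SD, computed separately per campaign, cut at about 16% in these data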;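 also: 0% = DMSO wells and 100% = 60 µM geldanamycin wells; inhibitors lower the luminescence because luciferase stays unfolded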
AHR activator: human AHR activation. P35869. AHR-responsive luciferase reporter cells, luminescence. activation, % at 5 µM. actives 2.5% (n = 320,000); in the data active = activation above about 47%;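 also: 0% = vehicle wells and 100% = reference agonist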
Target sequence (P35869 whole entry, looked up): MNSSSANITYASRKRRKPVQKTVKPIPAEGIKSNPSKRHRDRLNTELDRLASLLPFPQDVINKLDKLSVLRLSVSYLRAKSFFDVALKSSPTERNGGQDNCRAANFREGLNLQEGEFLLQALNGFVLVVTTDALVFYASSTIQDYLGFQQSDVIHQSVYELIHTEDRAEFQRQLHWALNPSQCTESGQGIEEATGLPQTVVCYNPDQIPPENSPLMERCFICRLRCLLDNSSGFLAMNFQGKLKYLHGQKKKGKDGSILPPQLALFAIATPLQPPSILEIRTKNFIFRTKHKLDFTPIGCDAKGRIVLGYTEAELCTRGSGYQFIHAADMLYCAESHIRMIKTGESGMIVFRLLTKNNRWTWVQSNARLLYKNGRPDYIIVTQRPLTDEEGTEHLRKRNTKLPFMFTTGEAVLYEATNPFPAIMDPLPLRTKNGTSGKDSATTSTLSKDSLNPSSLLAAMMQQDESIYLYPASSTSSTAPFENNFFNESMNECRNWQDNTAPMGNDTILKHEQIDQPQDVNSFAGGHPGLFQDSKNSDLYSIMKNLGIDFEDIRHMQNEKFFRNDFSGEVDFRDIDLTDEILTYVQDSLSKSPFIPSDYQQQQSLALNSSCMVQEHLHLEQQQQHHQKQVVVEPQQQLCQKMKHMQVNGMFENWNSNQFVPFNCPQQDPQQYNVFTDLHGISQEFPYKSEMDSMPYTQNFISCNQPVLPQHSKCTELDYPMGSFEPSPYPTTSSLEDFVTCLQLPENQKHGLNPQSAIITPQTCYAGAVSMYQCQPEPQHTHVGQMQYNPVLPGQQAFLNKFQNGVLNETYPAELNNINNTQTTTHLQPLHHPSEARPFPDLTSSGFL
HSF1 inhib: HSF1 inhibition | NIH3T3-HGL HSE-luciferase, MG132-induced, luminescence 8 h; stronger effect = lower value | activity change, negative = inhibition, % at 7.5 µM (by protocol) | AID 2098 | actives 0.77% (n = 300,000);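 active = more than half of replicate wells show activity change below -50%, luminescence cut by over half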;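 also: luciferase reports HSF-1 transcriptional activity via heat shock element; 0% = median of DMSO wells and -100% = zero luminescence signal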
An asterisk follows results filed as active; / = no result given. This is a sample that favours compounds with a hit; in the whole collection about 5.9% have one here.

SMILES | NR0B1 inh | FXN GAA850 act | HSF1 activator | HSP90 refold inh | AHR activator | HSF1 inhib
O=C(CN1C(=O)C2(OCCO2)c2cc(Br)ccc21)NO | -1 | 2 | -11 | / | 1 | -5
O=C(CCCSc1ccccc1)Nc1ccc(Cl)c(S(=O)(=O)N2CCOCC2)c1 | -2 | -2 | / | / | -1 | /
CCc1ccc(C(=O)Nc2ccc3c(c2)n(C)c(=O)n3C)cc1 | 5.9* | 2 | 12 | 10 | 30 | 19
Cc1ccc(OCC(=O)Nc2ccccc2C(=O)N2CCCCC2)cc1 | -1 | 0 | -64 | -3 | 1 | -53*
CN(CCC#N)c1ccc(/C=C(\C#N)c2ccccn2)cc1 | -3 | -1 | 31 | 2 | -7 | 1
Cc1ccccc1NC1=C(Cl)C(=O)N(C2CCCCC2)C1=O | 1 | 6 | 1 | -2 | 0 | -3
Cc1ccc(OCC(=O)Nc2ccc(N3CCN(S(C)(=O)=O)CC3)cc2)c(C)c1 | 0 | 0 | 16 | 1 | 2 | 12
O=C(CC(=O)Nc1cccc(Cl)c1)N/N=C\c1ccccc1 | -1 | 2 | -23 | 0 | 2 | -3
CC1(C)CC(=O)c2cnc(NC3CC3)nc2C1 | 0 | 6 | 9 | -1 | 2 | 0
O=C(CSc1ncccn1)Nc1cc(Cl)ccc1[N+](=O)[O-] | 4.8* | -2 | -16 | 1 | 3 | -5
Cc1ccc(-c2cc3ccccc3nc2N)cc1 | 1 | 7 | 31 | -4 | 38 | 18
O=C(c1ccc([N+](=O)[O-])s1)N1CCN(c2cccc(Cl)c2)CC1 | -1 | -2 | -59 | 7 | 3 | -52*
Cc1cc(C)nc(/N=C(\N)Nc2ccc3c(c2)OCCO3)n1 | 1 | -3 | -60 | -3 | 72* | -54*
O=C(NC(=S)N1CCc2ccccc21)c1ccccc1Br | 0 | 5 | 57* | 2 | 5 | 44
Oc1ccc(/C=N/N2CCOCC2)c(O)c1O | 6.2* | -1 | -1 | -2 | -1 | -8
CCOc1ccc(CN(C)C(=O)c2cc(S(=O)(=O)N3CCCC3)ccc2C)cc1 | -1 | 0 | / | / | 0 | /
COc1cccc(/C=C(/C#N)c2nc3ccccc3[nH]2)c1OC(C)C(=O)O (stereo not given) | 7.0* | 0 | 10 | -2 | 19 | 7
CC(=O)Oc1ccc2nc(-c3ccco3)oc(=O)c2c1 | 0 | 1 | -4 | 0 | 2 | -8
COc1ccc(Cl)cc1-c1cc(C(=O)NCc2ccccc2)[nH]n1 | / | 0 | / | / | / | /
COc1ccc(C(=O)Nc2ccccc2C(=O)Nc2ccc(C(=O)O)cc2)cc1 | -1 | 2 | 23 | 1 | 1 | 1
CC(=O)Nc1ccc(C(=O)OCCc2ccccc2)cc1 | 2 | 1 | 56* | -4 | -3 | 22
C/C(=N\Nc1ccc2nncn2n1)c1ccc(Br)s1 | 1 | -2 | 8 | 4 | 78* | -3
CC(=O)Nc1ccc(Oc2sc(C(=O)c3ccccc3)c(N)c2C#N)cc1 | -1 | -3 | 87* | 2 | 2 | 60
COCCn1nnnc1C(c1ccccc1OC)N1CCc2ccccc2C1 (stereo not given) | 2 | -3 | 95* | 3 | 3 | 50
CCOC(=O)C1CCN(C(=S)NC(=O)c2cccs2)CC1 | 3 | 2 | 5 | 10 | 2 | -1
SMILES | NR0B1 inh | FXN GAA850 act | HSF1 activator | HSP90 refold inh | AHR activator | HSF1 inhib
COc1ccc(C2=NN(C)C(=NCc3ccccc3)SC2)cc1 | 0 | 4 | 53* | -2 | -2 | 22
Cc1cccc([C@@H]2[C@@H]3C(=O)N(Cc4ccccc4)C(=O)[C@@H]3[C@]3(CC(C)C)C(=O)N(c4cccc(F)c4)C(=O)N23)c1 | 0 | -2 | 25 | / | 2 | 14
O=C(OCc1nc2ccccc2c(=O)[nH]1)c1cccs1 | 1 | 0 | 34 | -2 | 55* | 14
CC(C)N(C(=O)CSc1nnc(C2CC2)n1C1CC1)c1ccccc1 | 1 | 0 | / | / | / | /
CCCCSc1nc(C)cc(SCC(=O)N/N=C/c2cccc(OC)c2O)n1 | -3 | -6 | 84* | 0 | 2 | 42
O=C(COc1ncnc2ccccc12)NCCc1ccc(F)cc1 | 1 | 1 | -5 | -5 | -1 | -9
CCOc1ccccc1-c1noc(CCCC(=O)NC2CCCCC2)n1 | -1 | 2 | 64* | 5 | 8 | 20
Cc1ccc(NC(=O)N2CCc3ccccc3C2)cc1 | 2 | 5 | 18 | 8 | 16 | 7
CN(C)CCCNC(=O)C[C@H]1C[C@H](C(=O)N2CCCCC2)[C@@]2(C)c3[nH]c4cc(CCC(=O)N(C)C)ccc4c3CCN2C1=O | 0 | -1 | / | / | / | /
